High-throughput results from PubChem BioAssay.
TR-FRET SRC-2 ct – TR-FRET signal artefacts, primary screen, artefact control for PPARgamma SRC-2 agonist project, biochemical; TR-FRET ratio at 8 µM; TR-FRET artefact counter-screen; hits give high values; hit rate 0.4% among 200,000
PPARg SRC2 recr – agonists of PPARg-SRC-2 recruitment, primary screen, biochemical, HTS; hit rate 0.34% among 200,000; activation, % at 8 µM; Peroxisome proliferator-activated receptor gamma (Homo sapiens), P37231; PPARgamma LBD-SRC-2 recruitment; in the data active means activation above about 22%
Target sequence (P37231 whole entry, looked up, the tested form may be a part): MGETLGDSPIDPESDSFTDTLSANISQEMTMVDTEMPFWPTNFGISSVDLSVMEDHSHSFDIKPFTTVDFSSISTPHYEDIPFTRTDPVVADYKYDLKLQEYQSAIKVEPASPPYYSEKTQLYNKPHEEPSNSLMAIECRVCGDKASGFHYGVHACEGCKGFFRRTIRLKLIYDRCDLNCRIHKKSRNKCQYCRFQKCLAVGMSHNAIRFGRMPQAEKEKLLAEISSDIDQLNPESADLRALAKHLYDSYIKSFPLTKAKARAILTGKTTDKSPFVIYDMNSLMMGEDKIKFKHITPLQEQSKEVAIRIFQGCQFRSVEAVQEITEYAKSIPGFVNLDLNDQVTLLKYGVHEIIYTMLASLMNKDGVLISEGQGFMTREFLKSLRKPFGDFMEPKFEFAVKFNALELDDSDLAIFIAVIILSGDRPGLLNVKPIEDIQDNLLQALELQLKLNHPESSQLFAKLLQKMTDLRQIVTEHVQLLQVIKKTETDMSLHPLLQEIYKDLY
PPARg SRC1 recr – PPARgamma agonists recruiting SRC-1 coactivator, primary screen, biochemical; PPARgamma-SRC-1 coactivator recruitment biochemical assay; activation, % at 8 µM; Peroxisome proliferator-activated receptor gamma (Homo sapiens), P37231; hit rate 0.41% among 200,000; AID 631, 2007; in the data active means activation above about 19%
SRC3 TRFRET art – TR-FRET detection interference compounds, artefact control for PPARgamma SRC-3 recruitment agonists, biochemical, TR-FRET ratio; TR-FRET artefact counter-screen, PPARgamma/SRC-3 format; hits give high values; TR-FRET ratio at 8 µM; hit rate 0.39% among 99,000
SRC1 TRFRET art – TR-FRET detection interference compounds, primary screen, artefact control for PPARgamma SRC-1 recruitment agonists, biochemical, TR-FRET emission ratio; TR-FRET detection artefact counter-screen; hits give high values; TR-FRET ratio at 8 µM; hit rate 0.34% among 99,000; in the data active means TR-FRET ratio above about 2300
PPARg SRC-3 ag – PPARgamma agonists recruiting SRC-3 coactivator, primary screen, biochemical | hit rate 0.26% among 200,000 | biochemical PPARgamma/SRC-3 coactivator recruitment assay | AID 731, 2007 | activation, % at 8 µM; in the data active means activation above about 23%
Each line names hits and unclear results; the compound was inactive in the other large screens. Only some compounds are listed: those with a hit (about 0.9% of all), similar ones and a draw of the others. Unless noted, no stated cut-off is given here; in the data, active means TR-FRET ratio above about 2000; inactive means the rest.

CCOP(=O)(O)c1cccc(OCCOCCOc2cccc(P(=O)(O)OCC)c2)c1	none
O=C(NCC1(N2CCOCC2)CCCCC1)c1cccc(S(=O)(=O)N2CCc3ccccc3C2)c1	none
Cc1cccc(Cn2ccc(NC(=O)c3ccc4c(c3)OCO4)n2)c1	none
COc1ccccc1CN(Cc1ccco1)S(=O)(=O)c1ccc(-n2cnnn2)c(OC)c1	none (no result: SRC3 TRFRET art, SRC1 TRFRET art)
Cc1ccc(-c2cc(-c3n[nH]c(=S)o3)c3ccccc3n2)cc1	none
Cc1ccc(-c2csc3ncnc(-n4nnc5ccccc54)c23)cc1	SRC3 TRFRET art 2064
COc1cccc(-c2csc(N3CCN(C(=S)Nc4cccc(Cl)c4)CC3)n2)c1	TR-FRET SRC-2 ct 2562 (no result: SRC3 TRFRET art, SRC1 TRFRET art)
COc1ccc(OCC(=O)Nc2cc(-c3nn(C)c(=O)c4ccccc34)ccc2OC)cc1	PPARg SRC1 recr 38 (no result: SRC3 TRFRET art, SRC1 TRFRET art)
Cc1cc(C)c(C(=O)CSc2nnc(-c3ccccc3Br)o2)cc1C	PPARg SRC1 recr 26.9 (no result: SRC3 TRFRET art, SRC1 TRFRET art)
O=C(CSc1nnc(-c2ccc(S(=O)(=O)N3CCOCC3)cc2)o1)c1ccccc1F	none (no result: SRC3 TRFRET art, SRC1 TRFRET art)
O=C(c1ccc(Cl)cc1)n1c(NCc2ccccc2)n[nH]c1=S	none
C#CCn1c(=NC(=O)c2ccc(Cl)s2)sc2cccc(OC)c21	PPARg SRC-3 ag 30 (no result: SRC3 TRFRET art, SRC1 TRFRET art)
Cc1cccc(N2C(=O)CC(Sc3nc(-c4ccccc4)c4cc(Cl)ccc4n3)C2=O)c1 (stereo unspecified)	TR-FRET SRC-2 ct 2388 (no result: SRC3 TRFRET art, SRC1 TRFRET art)
COc1cccc(C(=O)NCc2ccc3c(c2)cc(C)n3C)c1	TR-FRET SRC-2 ct 2069, SRC3 TRFRET art 2355, SRC1 TRFRET art 2604
CN1/C(=C\C(=O)COC(=O)CNC(=O)c2ccc3ccccc3c2)C(C)(C)c2ccccc21	TR-FRET SRC-2 ct 2236, SRC3 TRFRET art 3346, SRC1 TRFRET art 3406
CCc1ccc2c(c1)cc(CN(C(=S)Nc1ccc(Cl)cc1)C1CC1)c1nnnn12	PPARg SRC1 recr 48 (no result: SRC3 TRFRET art, SRC1 TRFRET art)
COc1ccc(/C=C\C(=O)NCc2ccc3c(c2)cc(C)n3C)cc1OC	SRC3 TRFRET art 2112
CN(C)C(CNC(=O)c1cc(S(=O)(=O)N(C)c2ccccc2)ccc1Cl)c1cccs1 (stereo unspecified)	none
O=C(CSc1nnc(Cc2csc(Nc3cccc(Cl)c3)n2)o1)N1CCc2ccccc21	TR-FRET SRC-2 ct 2013 (no result: SRC3 TRFRET art, SRC1 TRFRET art)
O=C(Nc1ccc2nc(-c3cccs3)[nH]c2c1)c1cccs1	none (no result: SRC3 TRFRET art, SRC1 TRFRET art)
COc1ccc2cc(Br)ccc2c1CC(=O)NC(C)(C)C	TR-FRET SRC-2 ct 2017
CCOc1cc(C)c(C(C)C)cc1S(=O)(=O)n1cnc(C)c1	none
O=C(CSc1ncnc2scc(-c3ccccc3)c12)N1CCN(c2ccccc2F)CC1	SRC3 TRFRET art 2200
CCOC(=O)c1c(NC(=O)Cc2cccs2)sc(C(=O)NC2CCCC2)c1C	PPARg SRC-3 ag 35 (no result: SRC3 TRFRET art, SRC1 TRFRET art)
COc1cccc(C2=NCCc3cc4c(cc32)OCO4)c1OC	none
CN=C1SC(C(=O)Nc2ccccc2Cl)CC(=O)N1c1ccc(OC(F)(F)Cl)cc1 (stereo unspecified)	none
O=C(c1cccs1)C1CCCN(Cc2nc(Cc3ccccc3F)no2)C1 (stereo unspecified)	none
O=C(CSCC(=O)N1CCCCC1)Nc1nc(-c2ccccc2)c(-c2ccccc2)s1	SRC3 TRFRET art 2244
COc1ccc(-c2sc(NC(C)=O)nc2-c2ccccc2)cc1	none
CCc1cccc(C)c1NC(=S)NCc1ccc2c(c1)cc(C)n2C	SRC3 TRFRET art 2094
O=C(O)C1CCN(Cc2cccnc2)CC1	none
CC(=O)NC(NC(=S)N1CCCCCC1)C(Cl)(Cl)Cl (stereo unspecified)	none
COCC(=O)NCc1ccc2c(c1)cc(C)n2C	none
CCCC(CCC)c1nc2ccncc2[nH]1	none
COc1ccc(C)cc1N1C(=N)/C(=C2/Nc3ccccc3S2)C(c2ccccc2)C1=O (stereo unspecified)	none
CCCCC(CC)Cn1c2nc3ccccc3nc2c2c(=N)oc(C)nc21 (stereo unspecified)	TR-FRET SRC-2 ct 2312, PPARg SRC2 recr 48 (no result: SRC3 TRFRET art, SRC1 TRFRET art)
O=C(NCCCN1CCCC1=O)c1ccc2c(c1)ncn2C1CCCCC1	PPARg SRC2 recr 22
CN(Cc1ccccc1)C(=O)[C@H]1CCC(=O)N1Cc1ccco1	none (no result: SRC3 TRFRET art, SRC1 TRFRET art)
O=C(NC(=S)NCCC1=CCCCC1)c1cncc(Br)c1	none
COCCCNc1nnc(Cc2ccccc2)c2ccccc12	none
